Experimental findings from article PMC11006913 are described below.

What all share (test): PBM; 200 nM protein, PBS
What all share (settings): dsDNA, one strand shown

Assay [1] has as its target T1, SIX6 (Homo sapiens, UniProt O95475 114-200, L167I).
T1 sequence: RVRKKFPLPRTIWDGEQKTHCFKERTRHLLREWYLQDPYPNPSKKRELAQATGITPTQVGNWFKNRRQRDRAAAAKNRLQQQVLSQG

The target in assay [2] is T2, SIX6 (Homo sapiens, UniProt O95475 114-200, L143V).
T2 sequence: T1 sequence with L30V, I54L

In assay [3] the target is T3, SIX6 (Homo sapiens, UniProt O95475 114-200, H141N).
T3 sequence: T1 sequence with H28N, I54L

Assay [4] has as its target T4, SIX6 (Homo sapiens, UniProt O95475 114-200, T165P).
T4 sequence: T1 sequence with T52P, I54L

Assay [5] has as its target T5, SIX6 (Homo sapiens, UniProt O95475 114-200, L167M).
T5 sequence: T1 sequence with I54M

Assay [6] deals with T6, SIX6 (Homo sapiens, UniProt O95475 114-200, L143M).
T6 sequence: T1 sequence with L30M, I54L

For assay [7], the target named is T7, SIX6 (Homo sapiens, UniProt O95475 114-200, L143I).
T7 sequence: T1 sequence with L30I, I54L

Assay [8] deals with T8, SIX6 (Homo sapiens, UniProt O95475 114-200, T165G).
T8 sequence: T1 sequence with T52G, I54L

The target of assay [9] is T9, SIX6 (Homo sapiens, UniProt O95475 114-200, T139Q).
T9 sequence: T1 sequence with T26Q, I54L

The target of assay [10] is T10, SIX6 (Homo sapiens, UniProt O95475 114-200, T165A).
T10 sequence: T1 sequence with T52A, I54L

Assay [11] concerns the target T11, SIX6 (Homo sapiens, UniProt O95475 114-200, L167V).
T11 sequence: T1 sequence with I54V

Assay [12] deals with T12, SIX6 (Homo sapiens, UniProt O95475 114-200).
T12 sequence: T1 sequence with I54L

For assay [13], the target named is T13, SIX6 (Homo sapiens, UniProt O95475 114-200, T165I).
T13 sequence: T1 sequence with T52I, I54L

In assay [14] the target is HOXA2 (Homo sapiens, UniProt O43364 129-215, R185T).
Assay [15] concerns the target HOXA2 (Homo sapiens, UniProt O43364 129-215, R185K).
Assay [16] has as its target HOXA2 (Homo sapiens, UniProt O43364 129-215, Y150S).
Assay [17] deals with HOXA2 (Homo sapiens, UniProt O43364 129-215).
Assay [18] deals with HOXB9 (Homo sapiens, UniProt P17482 171-250).
Assay [19] has as its target HOXB9 (Homo sapiens, UniProt P17482 171-250, R186Q).

Changes are numbered by the printed parent chain.

HOXA2 (Homo sapiens, UniProt O43364 129-215, Y150S), sequence (O43364 129-215 Y150S): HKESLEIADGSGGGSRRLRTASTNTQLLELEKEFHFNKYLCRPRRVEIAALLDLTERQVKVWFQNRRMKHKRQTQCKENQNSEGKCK
HOXA2 (Homo sapiens, UniProt O43364 129-215, R185T), sequence (O43364 129-215 R185T): as the sequence (O43364 129-215 Y150S) above, with S22Y, R57T counted along it
HOXA2 (Homo sapiens, UniProt O43364 129-215), sequence (O43364 129-215): as the sequence (O43364 129-215 Y150S) above, with S22Y counted along it
HOXA2 (Homo sapiens, UniProt O43364 129-215, R185K), sequence (O43364 129-215 R185K): as the sequence (O43364 129-215 Y150S) above, with S22Y, R57K counted along it
HOXB9 (Homo sapiens, UniProt P17482 171-250), sequence (P17482 171-250): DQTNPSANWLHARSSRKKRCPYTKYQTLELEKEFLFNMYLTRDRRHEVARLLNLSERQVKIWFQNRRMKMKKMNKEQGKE
HOXB9 (Homo sapiens, UniProt P17482 171-250, R186Q), sequence (P17482 171-250 R186Q): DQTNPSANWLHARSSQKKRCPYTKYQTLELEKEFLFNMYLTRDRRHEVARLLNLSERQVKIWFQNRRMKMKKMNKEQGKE

Consider CAGCGCCG, for which the binding signal in assay [1] is 8.83 upbm affinity estimate (log intensity, higher = more binding, comparable within an allelic series); in assay [2] it was 8.75 upbm affinity estimate (log intensity, higher = more binding, comparable within an allelic series); in assay [3] it was 8.78 upbm affinity estimate (log intensity, higher = more binding, comparable within an allelic series); in assay [4] it was 8.87 upbm affinity estimate (log intensity, higher = more binding, comparable within an allelic series); in assay [5], 8.78 upbm affinity estimate (log intensity, higher = more binding, comparable within an allelic series); in [6], 8.76 upbm affinity estimate (log intensity, higher = more binding, comparable within an allelic series). Also, the binding signal was 8.8 upbm affinity estimate (log intensity, higher = more binding, comparable within an allelic series) in assay [7]; 8.83 upbm affinity estimate (log intensity, higher = more binding, comparable within an allelic series) in assay [8]; 8.77 upbm affinity estimate (log intensity, higher = more binding, comparable within an allelic series) in assay [9]; 8.74 upbm affinity estimate (log intensity, higher = more binding, comparable within an allelic series) in assay [10]; 8.79 upbm affinity estimate (log intensity, higher = more binding, comparable within an allelic series) in assay [11]; 8.78 upbm affinity estimate (log intensity, higher = more binding, comparable within an allelic series) in [12]. Moreover, the binding signal in [13] is 8.74 upbm affinity estimate (log intensity, higher = more binding, comparable within an allelic series).

As for GTCCGGAC, the binding signal in [1] is 9.13 upbm affinity estimate (log intensity, higher = more binding, comparable within an allelic series); in assay [2] it was 8.97 upbm affinity estimate (log intensity, higher = more binding, comparable within an allelic series); in [3], 8.97 upbm affinity estimate (log intensity, higher = more binding, comparable within an allelic series); in assay [4], 9.02 upbm affinity estimate (log intensity, higher = more binding, comparable within an allelic series); in [5] it was 9.09 upbm affinity estimate (log intensity, higher = more binding, comparable within an allelic series); in [6], 9.15 upbm affinity estimate (log intensity, higher = more binding, comparable within an allelic series). Further, the binding signal in assay [7] was 9.08 upbm affinity estimate (log intensity, higher = more binding, comparable within an allelic series); in [8] it was 9.27 upbm affinity estimate (log intensity, higher = more binding, comparable within an allelic series); in assay [14], 7.42 upbm affinity estimate (log intensity, higher = more binding, comparable within an allelic series); in [9] it was 9.2 upbm affinity estimate (log intensity, higher = more binding, comparable within an allelic series); in assay [10], 9.14 upbm affinity estimate (log intensity, higher = more binding, comparable within an allelic series); in assay [15], 10.6 upbm affinity estimate (log intensity, higher = more binding, comparable within an allelic series). The binding signal in [11] is 9.17 upbm affinity estimate (log intensity, higher = more binding, comparable within an allelic series); in assay [12], 9.13 upbm affinity estimate (log intensity, higher = more binding, comparable within an allelic series); in assay [13] it was 9.13 upbm affinity estimate (log intensity, higher = more binding, comparable within an allelic series); in assay [16], 10.6 upbm affinity estimate (log intensity, higher = more binding, comparable within an allelic series); in assay [17], 7.3 upbm affinity estimate (log intensity, higher = more binding, comparable within an allelic series).

As for CTCCGCCC, the binding signal in [1] is 8.91 upbm affinity estimate (log intensity, higher = more binding, comparable within an allelic series); in [2], 8.91 upbm affinity estimate (log intensity, higher = more binding, comparable within an allelic series); in [3] it was 8.92 upbm affinity estimate (log intensity, higher = more binding, comparable within an allelic series); in assay [4] it was 8.95 upbm affinity estimate (log intensity, higher = more binding, comparable within an allelic series); in [5], 8.94 upbm affinity estimate (log intensity, higher = more binding, comparable within an allelic series); in [6] it was 8.89 upbm affinity estimate (log intensity, higher = more binding, comparable within an allelic series). Further, the binding signal in assay [7] was 8.86 upbm affinity estimate (log intensity, higher = more binding, comparable within an allelic series); in [8], 8.87 upbm affinity estimate (log intensity, higher = more binding, comparable within an allelic series); in assay [9], 8.89 upbm affinity estimate (log intensity, higher = more binding, comparable within an allelic series); in [10] it was 8.96 upbm affinity estimate (log intensity, higher = more binding, comparable within an allelic series); in assay [11] it was 8.86 upbm affinity estimate (log intensity, higher = more binding, comparable within an allelic series); in [12] it was 8.89 upbm affinity estimate (log intensity, higher = more binding, comparable within an allelic series). In addition, the binding signal in [13] was 8.95 upbm affinity estimate (log intensity, higher = more binding, comparable within an allelic series).

Turning to GCCCTGCC, the binding signal in assay [1] was 8.89 upbm affinity estimate (log intensity, higher = more binding, comparable within an allelic series); in assay [2], 8.78 upbm affinity estimate (log intensity, higher = more binding, comparable within an allelic series); in assay [3], 8.91 upbm affinity estimate (log intensity, higher = more binding, comparable within an allelic series); in [4] it was 8.91 upbm affinity estimate (log intensity, higher = more binding, comparable within an allelic series); in assay [5], 8.87 upbm affinity estimate (log intensity, higher = more binding, comparable within an allelic series); in assay [6], 8.9 upbm affinity estimate (log intensity, higher = more binding, comparable within an allelic series). In addition, the binding signal is 8.84 upbm affinity estimate (log intensity, higher = more binding, comparable within an allelic series) in assay [7]; 8.91 upbm affinity estimate (log intensity, higher = more binding, comparable within an allelic series) in [8]; 6.93 upbm affinity estimate (log intensity, higher = more binding, comparable within an allelic series) in [14]; 9.01 upbm affinity estimate (log intensity, higher = more binding, comparable within an allelic series) in assay [9]; 8.99 upbm affinity estimate (log intensity, higher = more binding, comparable within an allelic series) in assay [10]; 10.3 upbm affinity estimate (log intensity, higher = more binding, comparable within an allelic series) in assay [15]. Also, the binding signal in assay [11] is 8.94 upbm affinity estimate (log intensity, higher = more binding, comparable within an allelic series); in [12], 8.87 upbm affinity estimate (log intensity, higher = more binding, comparable within an allelic series); in [13], 8.85 upbm affinity estimate (log intensity, higher = more binding, comparable within an allelic series); in [16] it was 10.4 upbm affinity estimate (log intensity, higher = more binding, comparable within an allelic series); in assay [17], 7.06 upbm affinity estimate (log intensity, higher = more binding, comparable within an allelic series).

Consider AGTGATAT, for which the binding signal in [1] is 11.3 upbm affinity estimate (log intensity, higher = more binding, comparable within an allelic series); in [2], 10.3 upbm affinity estimate (log intensity, higher = more binding, comparable within an allelic series); in assay [3], 11.3 upbm affinity estimate (log intensity, higher = more binding, comparable within an allelic series); in assay [4] it was 9.9 upbm affinity estimate (log intensity, higher = more binding, comparable within an allelic series); in assay [5], 10.8 upbm affinity estimate (log intensity, higher = more binding, comparable within an allelic series); in assay [6], 11 upbm affinity estimate (log intensity, higher = more binding, comparable within an allelic series). Moreover, the binding signal was 10.3 upbm affinity estimate (log intensity, higher = more binding, comparable within an allelic series) in assay [7]; 11.2 upbm affinity estimate (log intensity, higher = more binding, comparable within an allelic series) in assay [8]; 9.87 upbm affinity estimate (log intensity, higher = more binding, comparable within an allelic series) in assay [18]; 11.1 upbm affinity estimate (log intensity, higher = more binding, comparable within an allelic series) in [9]; 11.2 upbm affinity estimate (log intensity, higher = more binding, comparable within an allelic series) in assay [10]; 11 upbm affinity estimate (log intensity, higher = more binding, comparable within an allelic series) in [11]. Further, the binding signal is 11 upbm affinity estimate (log intensity, higher = more binding, comparable within an allelic series) in [12]; 11.1 upbm affinity estimate (log intensity, higher = more binding, comparable within an allelic series) in assay [13]; 9.76 upbm affinity estimate (log intensity, higher = more binding, comparable within an allelic series) in assay [19].
